From PubChem BioAssay (NCATS)
Active and inactive are the calls of the source. Unless noted, the call rests on the fitted dose curve; in most records, active means well fitted curve in the direction sought with a large enough effect (not every such curve was filed as active); inconclusive means small, poorly fitted or top-dose-only effect, or effect the other way, or another doubt; inactive means no such curve, though single readings can be large or run the other way.

Target: Pyruvate kinase PKM (Homo sapiens) (UniProt P14618)
Sequence (P14618 whole entry, looked up): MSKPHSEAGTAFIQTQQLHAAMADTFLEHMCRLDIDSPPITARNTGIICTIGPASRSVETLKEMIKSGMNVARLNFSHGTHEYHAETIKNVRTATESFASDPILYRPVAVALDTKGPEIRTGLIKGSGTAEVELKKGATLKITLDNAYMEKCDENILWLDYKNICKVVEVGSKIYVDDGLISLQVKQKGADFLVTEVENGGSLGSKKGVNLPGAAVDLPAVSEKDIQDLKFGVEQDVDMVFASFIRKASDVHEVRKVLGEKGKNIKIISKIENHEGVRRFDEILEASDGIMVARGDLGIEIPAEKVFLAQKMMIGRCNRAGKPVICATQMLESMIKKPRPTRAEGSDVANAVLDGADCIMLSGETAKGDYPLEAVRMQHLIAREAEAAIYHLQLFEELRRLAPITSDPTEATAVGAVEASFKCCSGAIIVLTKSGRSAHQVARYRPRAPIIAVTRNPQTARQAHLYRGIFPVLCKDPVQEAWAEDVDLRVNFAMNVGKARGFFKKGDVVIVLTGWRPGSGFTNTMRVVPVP
Test: qHTS Assay for Activators of Human Muscle Pyruvate Kinase (AID 954)
Conditions: purified human muscle pyruvate kinase, luciferase-coupled luminescence, 1 h; series mostly up to 57.5 µM
Procedure, shortened: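 Human PKM2 activity is measured as ATP generation, detected by luciferase-coupled luminescence. The enzyme (0.1 nM) acts on 0.5 mM PEP and 0.1 mM ADP for 1 h at ambient temperature; data are normalized to uninhibited and full-inhibition wells.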

SMILES | outcome
O=C1N(c2ccccc2)c2ccccc2C1(Cc1ccncc1)Cc1ccncc1 | inactive
Fc1ccc([C@@H]2CCNC[C@H]2COc2ccc3c(c2)OCO3)cc1 | inactive
CC(C)Cc1ccc(C(C)C(=O)O)cc1 (centres undefined) | inactive
Cc1ccccc1N1C(=O)c2cc(S(N)(=O)=O)c(Cl)cc2NC1C (centres undefined) | inactive
CCOC(=O)Nc1ccc(NCc2ccc(F)cc2)nc1N | inactive
CN1CCN(C2=Nc3cc(Cl)ccc3Nc3ccccc32)CC1 | inactive
Cc1cc(C(C)(C)C)c(O)c(C)c1CC1=NCCN1 | inactive
CN1CCC(=C2c3ccccc3CC(=O)c3sccc32)CC1 | inactive
CN(Cc1cnc2nc(N)nc(N)c2n1)c1ccc(C(=O)N[C@@H](CCC(=O)O)C(=O)O)cc1 | inactive
COc1nc(C)nc(Cl)c1NC1=NCCN1 | inactive
CN(C)CCOC(c1ccccc1)c1ccccc1 | inactive
NC(=O)NO | inactive
O=C1c2c(O)ccc(O)c2C(=O)c2c(NCCNCCO)ccc(NCCNCCO)c21 | inactive
Clc1ccc2c(c1)C(N1CCNCC1)=Nc1ccccc1O2 | inactive
CN1CCC(=C2c3ccccc3C=Cc3ccccc32)CC1 | inactive
O=C(CCCN1CCC(O)(c2ccc(Cl)cc2)CC1)c1ccc(F)cc1 | inactive
CN(C)c1nc(N(C)C)nc(N(C)C)n1 | inactive
CC[N+](CC)(CC)CCOc1cccc(OCC[N+](CC)(CC)CC)c1OCC[N+](CC)(CC)CC | inactive

SMILES | outcome
CN(C)CCCN1c2ccccc2CCc2ccc(Cl)cc21 | inactive
Cc1cnc(C(=O)NCCc2ccc(S(=O)(=O)NC(=O)NC3CCCCC3)cc2)cn1 | inactive
Cc1ccc(C(=O)Nc2ccc(S(=O)(=O)O)c3cc(S(=O)(=O)O)cc(S(=O)(=O)O)c23)cc1NC(=O)c1cccc(NC(=O)Nc2cccc(C(=O)Nc3cc(C(=O)Nc4ccc(S(=O)(=O)O)c5cc(S(=O)(=O)O)cc(S(=O)(=O)O)c45)ccc3C)c2)c1 | inactive
COc1cc2c(c(OC)c1OC)-c1ccc(OC)c(=O)cc1[C@@H](NC(C)=O)CC2 | inactive
NC12CC3CC(CC(C3)C1)C2 | inactive
CN1CCN(CCCN2c3ccccc3Sc3ccc(Cl)cc32)CC1 | inactive
O=C(Nc1ccc([N+](=O)[O-])cc1Cl)c1cc(Cl)ccc1O | inactive
NCCc1cnc[nH]1 | inactive
CCc1cccc2c3c([nH]c12)C(CC)(CC(=O)O)OCC3 (centres undefined) | inactive
O=c1c(O)c(-c2ccc(O)c(O)c2)oc2cc(O)cc(O)c12 | inactive
CCOC(=O)c1ncn2c1CN(C)C(=O)c1cc(F)ccc1-2 | inactive
CN1C(C(=O)Nc2ccccn2)=C(O)c2ccccc2S1(=O)=O | inactive
Cn1ccc2cc3c(cc21)CCN3C(=O)Nc1cccnc1 | inactive
Nc1nc2c(ncn2COC(CO)CO)c(=O)[nH]1 | inactive
CCOC(=O)C(C)(C)Oc1ccc(Cl)cc1 | inactive
CN(C)CCC=C1c2ccccc2C=Cc2ccccc21 | inactive
Clc1ccccc1C(c1ccccc1)(c1ccccc1)n1ccnc1 | inactive
Cc1cc(C(C)(C)C)cc(C)c1CC1=NCCN1 | inactive

Target: Pyruvate kinase (Leishmania mexicana) (UniProt Q27686)
Sequence (Q27686 2-499 E452W): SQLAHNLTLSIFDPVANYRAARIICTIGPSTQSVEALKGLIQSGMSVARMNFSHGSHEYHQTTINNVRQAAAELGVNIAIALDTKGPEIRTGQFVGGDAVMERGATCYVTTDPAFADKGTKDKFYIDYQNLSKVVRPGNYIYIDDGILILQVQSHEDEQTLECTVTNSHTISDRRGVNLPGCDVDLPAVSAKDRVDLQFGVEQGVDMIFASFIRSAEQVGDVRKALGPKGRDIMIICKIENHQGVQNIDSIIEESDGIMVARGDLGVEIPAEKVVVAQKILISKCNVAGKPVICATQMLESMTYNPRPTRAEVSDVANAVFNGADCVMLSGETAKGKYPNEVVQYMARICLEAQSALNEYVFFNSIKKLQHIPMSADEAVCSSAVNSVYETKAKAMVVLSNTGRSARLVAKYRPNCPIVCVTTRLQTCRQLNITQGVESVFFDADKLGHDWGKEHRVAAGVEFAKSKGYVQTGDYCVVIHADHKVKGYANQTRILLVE
Test: qHTS Validation Assay for Activators of Leishmania Mexicana Pyruvate Kinase (AID 959; active means well fitted activation curve with a large enough effect)
Conditions: purified L. mexicana pyruvate kinase, enzyme activity; series mostly up to 57.5 µM
Procedure, shortened: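 Eight-point qHTS titrations in triplicate, data normalized to DMSO neutral control. Reaction: 0.2 nM LmPYK E451W mutant, 0.5 mM PEP, 0.1 mM ADP, 7 mM MgCl2, pH 7.2, one hour at room temperature; luminescent ATP detection.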

SMILES | outcome
O=C1c2c(O)ccc(O)c2C(=O)c2c(NCCNCCO)ccc(NCCNCCO)c21 | inactive
O=C(Nc1ccc([N+](=O)[O-])cc1Cl)c1cc(Cl)ccc1O | inactive
Cn1ccc2cc3c(cc21)CCN3C(=O)Nc1cccnc1 | inactive
